We go through eight molecules from article PMC11062922 (Nature Chemical Biology, 2023).

Molecules are shown by their SMILES. Where two headings read alike, the source gives them in different places.

Holding throughout (set-up): species or system human, MV4-11 + K-562 + COLO205 + SK-N-BE2 + OVCAR-8
In one assay the test system is ADRBK1. The note with it: read-out: apparent Kd, n = 1.
A further assay concerns AKT2. The note with it: read-out: apparent Kd, n = 1.
The test system of the next assay is EIF2AK1. The note with it: read-out: apparent Kd; compound concentrations:100 nM and 1000 nM (sheet 'Samples'); n = 1.
Another assay relates to GSK3A. The following applies: read-out: apparent Kd; compound concentrations:100 nM and 1000 nM (sheet 'Samples'); n = 1.
The test system of another assay is GSK3B. The following applies: read-out: apparent Kd; compound concentrations:100 nM and 1000 nM (sheet 'Samples'); n = 1.
A further assay has as its system PIM2. The following applies: read-out: apparent Kd; compound concentrations:100 nM and 1000 nM (sheet 'Samples'); n = 1.
A further assay has as its system PRKAG1. The note with it: read-out: apparent Kd; compound concentrations:100 nM and 1000 nM (sheet 'Samples'); n = 1.
A further assay deals with TAOK1. The following applies: read-out: apparent Kd; compound concentrations:100 nM and 1000 nM (sheet 'Samples'); n = 1.
Another assay concerns AKT1. The note with it: read-out: apparent Kd, n = 1.
The next assay relates to CSNK1A1. The note with it: read-out: apparent Kd; compound concentrations:100 nM and 1000 nM (sheet 'Samples'); n = 1.
The subject of a further assay is MAP2K2. The note with it: read-out: apparent Kd, n = 1.
The test system of a further assay is MAP3K4. The following applies: read-out: apparent Kd; compound concentrations:100 nM and 1000 nM (sheet 'Samples'); n = 1.
In a further assay the test system is MAPK14. The following applies: read-out: apparent Kd; compound concentrations: 100 nM and 1000 nM (sheet 'Samples'), CATDS: 0.122142095126863; n = 1.
In a further assay the test system is NCL. The following applies: read-out: apparent Kd; compound concentrations:100 nM and 1000 nM (sheet 'Samples'); n = 1.
The next assay deals with OPA1. The following applies: read-out: apparent Kd; compound concentrations:100 nM and 1000 nM (sheet 'Samples'); n = 1.
The test system of another assay is PIP4K2C. The following applies: read-out: apparent Kd; compound concentrations:100 nM and 1000 nM (sheet 'Samples'); n = 1.
A further assay has as its system PRKAG2. The note with it: read-out: apparent Kd; compound concentrations:100 nM and 1000 nM (sheet 'Samples'); n = 1.
Another assay relates to PYGL. The following applies: read-out: apparent Kd; compound concentrations:100 nM and 1000 nM (sheet 'Samples'); n = 1.
A further assay concerns STK16. The note with it: read-out: apparent Kd; compound concentrations:100 nM and 1000 nM (sheet 'Samples'); n = 1.
The subject of the next assay is STK26. The note with it: read-out: apparent Kd; compound concentrations:100 nM and 1000 nM (sheet 'Samples'); n = 1.
The test system of a further assay is ADCK3. The note with it: read-out: apparent Kd; compound concentrations: 100 nM and 1000 nM (sheet 'Samples'), CATDS: 0.21121986416857899; n = 1.
Another assay relates to RIPK2. The note with it: read-out: apparent Kd; compound concentrations: 100 nM and 1000 nM (sheet 'Samples'), CATDS: 0.926895955727292; n = 1.
In the next assay the test system is RIPK3. The note with it: read-out: apparent Kd; compound concentrations: 100 nM and 1000 nM (sheet 'Samples'), CATDS: 0.31380158399753799; n = 1.
The test system of a further assay is ADK. The following applies: read-out: apparent Kd, n = 1.
The test system of the next assay is COX5A. The following applies: read-out: apparent Kd, n = 1.
The subject of another assay is EPHA7. The following applies: read-out: apparent Kd; compound concentrations:100 nM and 1000 nM (sheet 'Samples'); n = 1.
In the next assay the test system is PIK3CB. The following applies: read-out: apparent Kd; compound concentrations:100 nM and 1000 nM (sheet 'Samples'); n = 1.
The subject of a further assay is PIK3CD. The following applies: read-out: apparent Kd; compound concentrations:100 nM and 1000 nM (sheet 'Samples'); n = 1.
A further assay concerns RIOK2. The following applies: read-out: apparent Kd; compound concentrations:100 nM and 1000 nM (sheet 'Samples'); n = 1.
For the next assay, the system named is CDK6. The following applies: read-out: apparent Kd; compound concentrations: 100 nM and 1000 nM (sheet 'Samples'), CATDS: 0.120580307710246; n = 1.
The subject of a further assay is MAP2K1. The note with it: read-out: apparent Kd; compound concentrations: 100 nM and 1000 nM (sheet 'Samples'), CATDS: 0.131345384217323; n = 1.
In another assay the test system is NNT. The note with it: read-out: apparent Kd; compound concentrations: 100 nM and 1000 nM (sheet 'Samples'), CATDS: 0.14240170913061401; n = 1.
Another assay relates to NQO1. The following applies: read-out: apparent Kd; compound concentrations: 100 nM and 1000 nM (sheet 'Samples'), CATDS: 0.12637990091667001; n = 1.
The mark [1] stands for this setting: compound concentrations:100 nM and 1000 nM (sheet 'Samples').

In the case of `O=C(Nc1n[nH]c2nc(-c3ccc(O)cc3)c(Br)cc12)C1CC1` [SB-725317], the potency estimated from few doses in the assay on ADRBK1 (setting [1]) was 1.95 µM; in the assay with AKT2 (setting [1]), 2.42 µM; with EIF2AK1 it was 0.517 µM; with GSK3A, 0.0129 µM; in the assay on GSK3B, 0.0431 µM; in the assay on PIM2 it was 0.768 µM. Further, the values for the potency estimated from few doses with PRKAG1 and in the assay on TAOK1 were 1.61 µM and 1.84 µM, respectively.

For the molecule `Cc1ccc(NC(=O)CC2CC2)cc1-c1ccc(C(=O)NCC2CC2)cc1` [GW796920X], the potency estimated from few doses with ADRBK1 (setting [1]) was 1.86 µM; with AKT1 (setting [1]) it was 1.77 µM; in the assay with AKT2 (setting [1]), 1.68 µM; in the assay with CSNK1A1, 2.22 µM; with MAP2K2 (setting [1]), 2.22 µM; in the assay on MAP3K4, 1.8 µM. The potency estimated from few doses in the assay on MAPK14 is 0.629 µM; in the assay with NCL, 2.3 µM; in the assay with OPA1 it was 1.7 µM; with PIM2 it was 1.74 µM; in the assay with PIP4K2C, 1.65 µM; with PRKAG2, 1.31 µM. The potency estimated from few doses in the assay on PYGL was 2.13 µM; in the assay on STK16, 2.17 µM; with STK26, 1.45 µM.

In the case of `O=C(Nc1ccc2c(c1)OCO2)NC1CCN(c2ccnc(NCc3ccc(F)cc3)n2)CC1` [GSK1379859A], the potency estimated from few doses in the assay on ADRBK1 (compound concentrations: 100 nM and 1000 nM (sheet 'Samples'), CATDS: 1) was 2.16 µM.

Regarding `CC(C)S(=O)(=O)c1ccc2nccc(Nc3ccc4scnc4c3)c2c1` [GSK872], the potency estimated from few doses in the assay on ADCK3 was 0.483 µM; in the assay with RIPK2 it was 0.00251 µM; in the assay on RIPK3, 0.0707 µM.

`O=C(Nc1cccc(-c2nn3ccccc3c2-c2ccnc(Nc3cccc(C(F)(F)F)c3)n2)c1)c1c(F)cccc1F` [GSK292658A]: the potency estimated from few doses in the assay with ADK (compound concentrations: 100 nM and 1000 nM (sheet 'Samples'), CATDS: 0.51902262396373799) is 1.33 µM; in the assay with COX5A (compound concentrations: 100 nM and 1000 nM (sheet 'Samples'), CATDS: 0.48232246819666902), 1.54 µM.

As to `O=c1cc(N2CCOCC2)nc2n(Cc3ccccc3F)ccn12` [GSK2297428A], the potency estimated from few doses in the assay on ADRBK1 (setting [1]) was 1.69 µM; with COX5A (setting [1]) it was 1.3 µM; in the assay on EPHA7, 1.66 µM; in the assay on PIK3CB, 0.385 µM.

With `O=c1cc(N2CCOCC2)nc2n(Cc3cccc4ccccc34)ccn12` [GSK2333389A], the potency estimated from few doses was 0.889 µM with ADK (setting [1]), 0.0161 µM in the assay on PIK3CB, 0.214 µM in the assay on PIK3CD and 1.89 µM in the assay on RIOK2.

For the molecule `Cn1cc(C2=C(c3ccc4ccccc4c3)C(=O)NC2=O)c2ccccc21` [RO0317254-000], the potency estimated from few doses is 2.34 µM with ADRBK1 (compound concentrations: 100 nM and 1000 nM (sheet 'Samples'), CATDS: 0.11613570195442); 2.05 µM in the assay with AKT1 (compound concentrations: 100 nM and 1000 nM (sheet 'Samples'), CATDS: 0.12373221048930499); 2.13 µM in the assay with AKT2 (compound concentrations: 100 nM and 1000 nM (sheet 'Samples'), CATDS: 0.121499008172246); 2.16 µM in the assay on CDK6; 1.82 µM in the assay on MAP2K1; 2.13 µM in the assay with MAP2K2 (compound concentrations: 100 nM and 1000 nM (sheet 'Samples'), CATDS: 0.121431246351448). The potency estimated from few doses was 1.57 µM in the assay with NNT and 1.96 µM in the assay with NQO1.
